The results in this text go back to the antibiotic and cytotoxicity screens of Wong et al. (2023).

The whole screen tested about 39,000 compounds, of which about 1,500 (3.8%) were called active. Many of the other results were omitted from the sample, so actives are more common in it than they were.

This test relates to HSkMC (human skeletal muscle cells). Description: cytotoxicity call (relative viability < 0.9). To be noted: 10 µM.
Take `C[C@@H]1CN([C@H](C)CO)C(=O)c2cc(NC(=O)Nc3ccc(C(F)(F)F)cc3)ccc2O[C@@H](C)CCCCO[C@@H]1CN(C)C(=O)c1ccccc1`: the cytotoxicity call was “active”.

On to `C[C@@H]1CN([C@@H](C)CO)C(=O)c2cc(NC(=O)NC3CCCCC3)ccc2O[C@@H](C)CCCCO[C@H]1CN(C)C(=O)Cc1ccccc1`, for which the cytotoxicity call was “inactive”.

Take `C[C@H](CO)N1C[C@H](C)[C@H](CN(C)Cc2ccc(C(F)(F)F)cc2)Oc2ccc(NC(=O)Nc3ccc(F)cc3)cc2C1=O`: the cytotoxicity call was “inactive”.

For `Cc1noc(C)c1S(=O)(=O)Nc1ccc2c(c1)C(=O)N([C@@H](C)CO)C[C@H](C)[C@@H](CN(C)C(=O)Nc1ccccc1)OCCCC[C@@H](C)O2`, the cytotoxicity call was “inactive”.

Turning to `C[C@@H]1CCCCO[C@H](CN(C)Cc2ccc(C(F)(F)F)cc2)[C@H](C)CN([C@@H](C)CO)C(=O)c2cc(NS(=O)(=O)c3ccccc3)ccc2O1`, the cytotoxicity call was “inactive”.

Consider `C[C@@H]1CN([C@@H](C)CO)C(=O)Cc2cc(NS(=O)(=O)c3ccc(F)cc3)ccc2O[C@@H]1CN(C)Cc1ccc(Oc2ccccc2)cc1`, for which the cytotoxicity call is “active”.

In the case of `O=C(C[C@H]1CC[C@H]2[C@@H](COC[C@@H](O)CN2Cc2ccccc2F)O1)N[C@@H]1CCN(Cc2ccccc2)C1`, the cytotoxicity call was “inactive”.

Turning to `COc1ccc(S(=O)(=O)N(C)C[C@@H]2Oc3ccc(NS(=O)(=O)c4cn(C)cn4)cc3C(=O)N([C@H](C)CO)C[C@H]2C)cc1`, the cytotoxicity call was “inactive”.

For `COc1ccc(CN(C)C[C@@H]2OCCCC[C@@H](C)Oc3ccc(NC(=O)Nc4cccc5ccccc45)cc3C(=O)N([C@@H](C)CO)C[C@H]2C)cc1`, the cytotoxicity call was “active”.

In the case of `C[C@@H]1CCCCO[C@@H](CN(C)Cc2ccc3c(c2)OCO3)[C@H](C)CN([C@@H](C)CO)C(=O)c2cc(NC(=O)Nc3cccc4ccccc34)ccc2O1`, the cytotoxicity call was “inactive”.

With `C[C@H]1CN([C@@H](C)CO)C(=O)Cc2cc(NC(=O)Cc3ccccc3)ccc2O[C@@H]1CN(C)S(=O)(=O)c1cn(C)cn1`, the cytotoxicity call is “inactive”.

Consider `O=C(C[C@H]1C[C@H]2c3cc(NC(=O)Nc4ccccc4F)ccc3O[C@H]2[C@H](CO)O1)NCc1ccc(Oc2ccccc2)cc1`, for which the cytotoxicity call is “inactive”.

Turning to `Cc1noc(C)c1S(=O)(=O)Nc1cccc2c1O[C@@H](CN(C)CC1CC1)[C@@H](C)CN([C@@H](C)CO)C2=O`, the cytotoxicity call is “inactive”.

On to `CCN1C(=O)S[C@@H](CC(=O)O)C1=O`, for which the cytotoxicity call is “inactive”.

As for `COc1ccccc1CNC(=O)C[C@@H]1C[C@@H]2c3cc(NC(=O)c4ccc5c(c4)OCO5)ccc3O[C@@H]2[C@H](CO)O1`, the cytotoxicity call is “inactive”.

In the case of `C[C@H](CO)N1C[C@H](C)[C@H](CN(C)Cc2ccc(C(F)(F)F)cc2)Oc2c(NS(=O)(=O)c3ccc(Cl)cc3)cccc2C1=O`, the cytotoxicity call is “active”.

As to `CN1CCN(C(=O)C[C@H]2C=C[C@H](NC(=O)Nc3ccccc3F)[C@@H](CO)O2)CC1`, the cytotoxicity call is “inactive”.

For `C[C@@H]1CN([C@H](C)CO)C(=O)c2cccc(NC(=O)c3nc4ccccc4s3)c2O[C@@H]1CN(C)C(=O)Nc1cccc2ccccc12`, the cytotoxicity call is “inactive”.

On to `COc1ccc(NC(=O)Nc2ccc3c(c2)C(=O)N([C@H](C)CO)C[C@@H](C)[C@H](CN(C)C(=O)Nc2cccc4ccccc24)O3)cc1`, for which the cytotoxicity call is “inactive”.

On to `C[C@H](CO)N1C[C@H](C)[C@@H](CN(C)S(=O)(=O)c2ccc(F)cc2)Oc2ccc(NC(=O)Nc3ccc(C(F)(F)F)cc3)cc2C1=O`, for which the cytotoxicity call is “inactive”.

Turning to `CC[C@H](C)[C@@H]([C@@H](CC(=O)N1CCC[C@H]1[C@H](OC)[C@@H](C)C(=O)N[C@@H](Cc1ccccc1)c1nccs1)OC)N(C)C(=O)[C@@H](NC(=O)[C@H](C(C)C)N(C)C)C(C)C`, the cytotoxicity call is “active”.

As for `Cn1c(=O)c(F)c(Nc2ccc(I)cc2F)c2c(=O)n(C[C@@H](O)CO)cnc21`, the cytotoxicity call is “active”.

As for `C[C@@H]1CN([C@H](C)CO)C(=O)c2cc(NS(=O)(=O)c3ccc(Cl)cc3)ccc2O[C@@H](C)CCCCO[C@@H]1CN(C)Cc1ccc(C(F)(F)F)cc1`, the cytotoxicity call is “inactive”.

As for `C[C@@H]1CCCCO[C@@H](CN(C)Cc2ccc(C(F)(F)F)cc2)[C@H](C)CN([C@H](C)CO)C(=O)c2cc(NC(=O)Cc3ccccc3)ccc2O1`, the cytotoxicity call is “active”.

Take `Cc1ccc(O)c(C(C)(C)C)c1`: the cytotoxicity call is “inactive”.

As for `C[C@@H]1CCCCO[C@@H](CN(C)Cc2ccc(C(F)(F)F)cc2)[C@H](C)CN([C@@H](C)CO)C(=O)c2cc(NC(=O)Nc3ccc(F)cc3)ccc2O1`, the cytotoxicity call was “inactive”.

With `C[C@H]1CCCCO[C@H](CN(C)Cc2ccc(Cl)c(Cl)c2)[C@@H](C)CN([C@@H](C)CO)C(=O)c2cc(NC(=O)NC3CCCCC3)ccc2O1`, the cytotoxicity call was “active”.

Take `C[C@@H]1CN([C@H](C)CO)C(=O)Cc2cc(NS(=O)(=O)c3cccs3)ccc2O[C@H]1CN(C)Cc1ccc(Cl)c(Cl)c1`: the cytotoxicity call is “active”.

For `Cc1ccc(S(=O)(=O)Nc2ccc3c(c2)C(=O)N([C@H](C)CO)C[C@@H](C)[C@@H](CN(C)Cc2ccc(C(F)(F)F)cc2)O3)cc1`, the cytotoxicity call is “active”.

As to `C[C@@H]1CN([C@@H](C)CO)C(=O)c2c(c3ccccc3n2C)-c2ccccc2CO[C@H]1CN(C)C(=O)c1cc(Cl)cc(Cl)c1`, the cytotoxicity call is “inactive”.

With `C[C@H]1CCCCO[C@H](CN(C)Cc2ccccc2)[C@@H](C)CN([C@@H](C)CO)C(=O)c2cc(NC(=O)C3CCCCC3)ccc2O1`, the cytotoxicity call was “inactive”.

As for `COc1ccc(S(=O)(=O)N2C[C@H](O)COC[C@@H]3O[C@@H](CC(=O)N[C@H]4CCN(Cc5ccccc5)C4)CC[C@H]32)cc1`, the cytotoxicity call was “inactive”.

Regarding `C[C@@H]1CN([C@H](C)CO)C(=O)c2cccc(NC(=O)NC3CCCCC3)c2O[C@H]1CN(C)Cc1ccc(C(F)(F)F)cc1`, the cytotoxicity call was “inactive”.

Regarding `C[C@@H]1CN([C@H](C)CO)C(=O)c2ccccc2-c2ccccc2CO[C@@H]1CN(C)C(=O)Nc1cccc(C(F)(F)F)c1`, the cytotoxicity call is “inactive”.

Take `O=C1CN(C(=O)c2ccccc2)C(=S)N1`: the cytotoxicity call was “inactive”.

Regarding `CC(C)C[N+]1(C)Cc2ccccc2C1`, the cytotoxicity call is “inactive”.

In the case of `CCc1ccccc1C(=O)N1CCC[C@@H](Cn2cc(C(C)(C)N)nn2)C1`, the cytotoxicity call was “inactive”.

Regarding `CC(C)NC(=O)N1Cc2cc(C(=O)NC3CCCCC3)nc(-c3cccc(-c4cccnc4)c3)c2[C@@H]1CCO`, the cytotoxicity call is “inactive”.

For `CC(C)CC#Cc1ccc2c(c1)O[C@H](CN(C)S(=O)(=O)c1cccc(F)c1)[C@H](C)CN([C@@H](C)CO)S2(=O)=O`, the cytotoxicity call is “inactive”.

Turning to `C[C@@H]1CN([C@H](C)CO)C(=O)c2cc(NS(C)(=O)=O)ccc2O[C@@H]1CN(C)C(=O)Nc1ccc(C(F)(F)F)cc1`, the cytotoxicity call is “inactive”.

As for `C[C@@H]1CN([C@H](C)CO)C(=O)c2cc(NC(=O)CCN3CCOCC3)ccc2O[C@@H]1CN(C)CC1CC1`, the cytotoxicity call was “inactive”.

As for `CC(C)NC(=O)Nc1ccc2c(c1)C(=O)N([C@@H](C)CO)C[C@H](C)[C@@H](CN(C)Cc1ccc3c(c1)OCO3)O2`, the cytotoxicity call is “inactive”.

Regarding `COCC(=O)N1C[C@@H](C)[C@H](OC)CN(C)C(=O)c2ccc(NC(=O)Nc3cccc(F)c3)cc2OC[C@@H]1C`, the cytotoxicity call was “inactive”.

Take `C[C@H]1CN([C@@H](C)CO)C(=O)Cc2cc(NC(=O)Nc3ccccc3)ccc2O[C@@H]1CN(C)Cc1ccc(Oc2ccccc2)cc1`: the cytotoxicity call is “active”.

As for `C[C@@H]1CN([C@H](C)CO)C(=O)Cc2cc(NC(=O)C3CCCCC3)ccc2O[C@@H]1CN(C)Cc1ccc(Cl)c(Cl)c1`, the cytotoxicity call is “active”.

In the case of `C[C@@H]1CN([C@@H](C)CO)C(=O)c2cc(NS(=O)(=O)c3ccc(F)cc3)ccc2O[C@@H](C)CCCCO[C@H]1CN(C)C(=O)Nc1cccc2ccccc12`, the cytotoxicity call was “inactive”.

Regarding `CO[C@H]1O[C@H](CO)[C@@H](OC(=O)Nc2ccccc2-c2ccccc2)[C@H](OC(=O)Nc2ccccc2)[C@@H]1OC(=O)Nc1ccccc1`, the cytotoxicity call is “inactive”.

Consider `C[C@@H]1CN([C@@H](C)CO)C(=O)Cc2cc(NC(=O)Cc3cn(C)c4ccccc34)ccc2O[C@H]1CN(C)Cc1ccc(Cl)c(Cl)c1`, for which the cytotoxicity call was “inactive”.

Regarding `C[C@H]1CN([C@@H](C)CO)C(=O)c2cc(NC(=O)Cc3cn(C)c4ccccc34)ccc2O[C@H]1CN(C)C(=O)Nc1cccc2ccccc12`, the cytotoxicity call was “inactive”.

With `C[C@@H]1CN([C@H](C)CO)C(=O)Cc2cc(NC(=O)NC3CCCCC3)ccc2O[C@H]1CN(C)Cc1ccc(Cl)c(Cl)c1`, the cytotoxicity call is “active”.

With `COc1cccc(S(=O)(=O)N(C)C[C@@H]2Oc3ncc(-c4cccc(F)c4)cc3C(=O)N([C@H](C)CO)C[C@@H]2C)c1`, the cytotoxicity call is “inactive”.

As to `COc1ccc(NC(=O)N(C)C[C@H]2OCCCC[C@@H](C)Oc3ccc(NC(=O)NC(C)C)cc3C(=O)N([C@H](C)CO)C[C@H]2C)cc1`, the cytotoxicity call was “inactive”.

On to `C[C@@H]1CCCCO[C@@H](CN(C)C(=O)C2CCCCC2)[C@@H](C)CN([C@H](C)CO)C(=O)c2cc(NC(=O)Nc3cccc4ccccc34)ccc2O1`, for which the cytotoxicity call was “inactive”.

`C[C@@H]1CN([C@@H](C)CO)C(=O)Cc2cc(NC(=O)Nc3ccccc3)ccc2O[C@H]1CN(C)Cc1ccc(C(F)(F)F)cc1`: the cytotoxicity call was “active”.

For `NNC(=O)c1cc2ccccc2[nH]1`, the cytotoxicity call was “inactive”.

Regarding `C[C@@H]1CCCCO[C@@H](CN(C)S(C)(=O)=O)[C@@H](C)CN([C@@H](C)CO)C(=O)c2cc(NC(=O)CCCN(C)C)ccc2O1`, the cytotoxicity call was “inactive”.

In the case of `COc1ccc(NC(=O)Nc2ccc3c(c2)C(=O)N([C@H](C)CO)C[C@@H](C)[C@@H](CN(C)Cc2ccc(C(F)(F)F)cc2)OCCCC[C@H](C)O3)cc1`, the cytotoxicity call is “inactive”.

As to `Nc1nc(=O)c2c(CCc3ccc(C(=O)NC(CCC(=O)[O-])C(=O)[O-])cc3)c[nH]c2[nH]1.[Na+].[Na+]` (stereo not given), the cytotoxicity call was “inactive”.

For the compound `CO[C@@H](C(=O)N(C)C[C@H]1OCc2ccccc2-c2c(n(C)c3ccccc23)C(=O)N([C@H](C)CO)C[C@@H]1C)c1ccccc1`, the cytotoxicity call is “inactive”.

Regarding `CO/N=C(\C(=O)N[C@@H]1C(=O)N2C(C(=O)O)=C(C)CS[C@H]12)c1csc(N)n1`, the cytotoxicity call is “inactive”.

On to `C[C@H]1CN([C@@H](C)CO)C(=O)Cc2cc(NC(=O)Nc3ccc(C(F)(F)F)cc3)ccc2O[C@@H]1CN(C)C(=O)Nc1ccccc1`, for which the cytotoxicity call is “inactive”.

On to `C[C@H](CO)N1C[C@H](C)[C@H](CN(C)C(=O)Nc2ccc(C(F)(F)F)cc2)Oc2ccc(NC(=O)Nc3ccc(C(F)(F)F)cc3)cc2CC1=O`, for which the cytotoxicity call was “active”.

`C[C@@H]1CN([C@@H](C)CO)C(=O)Cc2cc(NC(=O)Nc3ccc(C(F)(F)F)cc3)ccc2O[C@H]1CN(C)S(C)(=O)=O`: the cytotoxicity call is “inactive”.
